High-throughput results from PubChem BioAssay.
LASV entry inh: qHTS for Inhibitors of binding or entry into cells for Lassa Virus; Potency, µM (doses to about 37.9 µM), without a hit: at the top dose activity change, negative = inhibition, usual class: inhibitors; Lassa virus pseudotype entry inhibition, cell reporter; AID 540256, 2011; 1.2% of 300,000 active; calls by dose curve; tested in HEK293 cells; also: potency is read from the fitted curve at half-maximal effect; nearly all actives have a fitted effect of over 50% in size
Marburg entry inh: qHTS for inhibitors of binding or entry into cells for Marburg Virus | 1.8% of 300,000 active | Potency, µM (highest dose often 37.8 µM), for inactives: at the top dose activity change, negative = inhibition, hits mostly inhibitors | Marburg virus pseudotyped entry inhibition, cell reporter; calls by dose curve; tested in HEK293 cells; also: potency is read from the fitted curve at half-maximal effect
VACV Venus inh: qHTS for Stage-Specific Inhibitors of Vaccinia Orthopoxvirus: Venus Reporter Primary qHTS; Vaccinia virus Venus reporter expression, fluorescence; Potency, µM (doses to about 36.5 µM), for inactives: at the highest dose activity change, negative = inhibition, hits mostly inhibitors; 0.46% of 330,000 active; AID 720580, 2013; calls by dose curve; tested in A549 cells; also: potency is read from the fitted curve at half-maximal effect; nearly all actives have a fitted effect of over 30% in size
HCMV antiviral: qHTS Assay for inhibitors of the human cytomegalovirus (HCMV); HFF cells, HCMV-luciferase reporter, 72 h; stronger effect = lower value; activity change, negative = inhibition, % at 57.5 µM; 4.5% of 410,000 active; in the data active = activity change below about -60%; inconclusive = no clear call, values can overlap the other calls; inactive = above about -39%
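Inhibition of viral replication was scored as loss of reporter luminescence in HFFs infected with HCMV-luciferase (MOI 1 PFU/cell) for 72 h; compounds tested at 2 doses, normalized to buffer and Salinomycin controls.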
Vaccinia mCherry: qHTS for Stage-Specific Inhibitors of Vaccinia Orthopoxvirus: mCherry Reporter Primary qHTS; Vaccinia virus mCherry reporter infection, fluorescence; 0.63% of 310,000 active; Potency, µM (series often up to 36.5 µM), for the others: at the highest dose activity change, negative = inhibition, actives largely listed as inhibitors; AID 720579, 2013; calls by dose curve; tested in A549 cells; also: potency is read from the fitted curve at half-maximal effect; nearly all actives have a fitted effect of over 35% in size
HCV inhibitor: qHTS Assay for Inhibitors of Hepatitis C Virus (HCV); Potency, µM (titrated, usually from 41.8 µM), for inactives: top-dose activity change, negative = inhibition, actives largely listed as inhibitors; 3.4% of 340,000 active; Huh7.5.1 HCVcc-Cre infection, luciferase reporter, 44 h; active = well fitted inhibition curve with a large enough effect; inconclusive = small, poorly fitted or top-dose-only effect, or another doubt; inactive = no such curve, though single readings can be large or run the other way; also: potency is read from the fitted curve at half-maximal effect
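HCVcc-Cre virus at an moi near 0.5 was added right after compound to cells cultured 4 h from seeding (1,000 cells/well). Luciferase activity was determined 44 h later, 15 min after substrate addition at RT.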
An asterisk follows results filed as active; i = inactive; ? = inconclusive; nt = no result shown; + = active, no number; ! = not confirmed by another sample; [ ] = dose if it differs, or a comment. Hits are enriched below; roughly 7.8% of the tested compounds scored in any of these assays. % is scaled to controls: 0 for no effect and ±100 for the full control effect.

SMILES	LASV entry inh	Marburg entry inh	VACV Venus inh	HCMV antiviral	Vaccinia mCherry	HCV inhibitor
CC(C)NC(=O)c1csc(COCCO)n1	nt	nt	0.6%	-9.7	-4.1%	nt
CC(C)Oc1ccccc1Oc1ccc2c(-c3ccccn3)noc2n1	nt	nt	nt	-4.9	nt	nt
CCn1c(-c2ccccc2F)nc2cc(NC(C)=O)cc(C(=O)NCc3ncc(C)[nH]3)c21	nt	nt	-12.5%	nt	i	nt
CC(=O)N1CCCC1c1nc2ccccc2n1Cc1ccccc1C (stereo not given)	?	?	-9.3%[7.34 µM]	17.4	-11.5%[7.34 µM]	nt
COc1cccc(NC(=O)Cn2cc(S(=O)(=O)Cc3ccccc3F)c3ccccc32)c1	-7.3%[46.1 µM]	nt	-20.5%	0.0	-20.2%	nt
Cc1cc(N2CCC(C)CC2)nc(NCc2ccccc2)n1	18.4µM*	?	nt	-84.8*	nt	6.31µM*
CC(=O)NCCCc1ccc(C(=O)COC(=O)CNC(=O)c2ccc3ccccc3c2)cc1	nt	nt	-9.4%	nt	-5.6%	nt
CN1C2CCC1CC(OC(c1ccccc1)c1ccccc1)C2 (stereo not given)	nt	5.01µM*	nt	-31.5	nt	?
CC(C)(C)C1CCc2c(sc(NC(=O)CCC(=O)O)c2C(=O)Nc2ccccc2C(F)(F)F)C1 (stereo not given)	-5.7%[46.1 µM]	?	-1.2%[7.34 µM]	-32.1	3.7%[7.34 µM]	nt
COc1ccc(-c2cc(C(=O)N/N=C(\C)c3cccnc3)c3ccccc3n2)cc1	-27.4%	-19.5%	-19.6%	47.5	-13.1%	nt
Cc1ccccc1OCC(=O)Nc1ccc2nc(SCC(=O)N3CCCC3)sc2c1	10.8%[46.1 µM]	?	-10.3%	-35.0	-3.9%	nt
Cc1ccc(-c2ccnc(-n3ncc(C(=O)N4CCCCC4c4cccnc4)c3C3CC3)n2)o1 (stereo not given)	nt	nt	?	nt	-6.7%	nt
Cc1nn(-c2ccc([N+](=O)[O-])cc2)c2c1C(c1ccc(OC(F)F)cc1)N1C(=N2)C(=O)Nc2ccccc21 (stereo not given)	?	?	-8.4%	-15.1	-17.4%	2µM*
CC12CCC(C)(c3nc4ccccc4nc31)C2(C)C	8.0%	3.2%[46.1 µM]	3.9%	15.1	5.0%	20.1%
Cc1ccc(C(=O)c2cc([N+](=O)[O-])ccc2N2CCCCC2)cc1	?	?	?	-85.4*	?	-13.3%
COc1ccccc1CN1C[C@@H]2C[C@@H](C3=Cc4cc(Cl)ccc4OC3)N3CCC[C@@]23C1=O	nt	nt	nt	-18.3	nt	11.2µM*
CCc1ccc(NC(=O)c2cnc(N3CCN(c4ccccn4)CC3)c3ccccc23)cc1	?	?	?	-19.2	-30.0%	4.47µM*
C[C@@H]1CNC(=O)c2c(C(=O)Nc3ccc(CNC(=O)OC(C)(C)C)cc3)ncn21	nt	nt	?	-65.5*	?	nt
O=C(Cn1c(=O)ccc2cc(S(=O)(=O)N3CCCC3)ccc21)Nc1ccccc1	?	nt	6.4%	15.3	12.3%	nt
O=C(OCc1cccc(Cl)c1)c1cc(S(=O)(=O)N2CCCCC2)ccc1N1CCOCC1	?	11.2µM*	-29.8%	-34.7	-10.9%	11.2µM*
CCn1cc(CN2CCC(C(=O)Nc3cccc(-c4cccc(OC)c4)c3)CC2)cn1	-1.1%	20.7%	-6.7%	10.2	-13.2%	4.0%
Cc1ccc(NC(=O)c2cc(C)nn2-c2ccccc2)cc1	8.0%[46.1 µM]	?	-11.8%	-33.1	-11.8%	-6.0%
COc1ccc(-c2cn(-c3ccc(Cl)cc3)c3[n+]2CCCCC3)cc1	?	-17.8%	-15.9%	-66.0*	i	-2.6%
COc1cc(CCC(=O)Nc2ccc(S(=O)(=O)N3CCCC3)cc2)cc(OC)c1OC	nt	nt	nt	113.9	nt	?
C=CCC[C@@H](Cc1ccc(F)cc1)C(=O)OCCNC(=O)[C@@H](CC=C)CC(=O)N(CCO)Cc1ccccc1	nt	nt	?	-0.8	-1.6%	10µM*
SMILES	LASV entry inh	Marburg entry inh	VACV Venus inh	HCMV antiviral	Vaccinia mCherry	HCV inhibitor
COC1=CC(=O)c2nc(Cl)ccc2C1=O	nt	nt	?	-100.6*	?	nt
O=S(=O)(c1ccccc1)N1CCN(C(=S)Nc2ccc(F)cc2)CC1	-24.7%	-3.0%	-13.7%	-26.5	-23.0%	8.9%
CN(C)c1ccc(CN2CCc3nc(N4CCN(c5ccccn5)CC4)ncc3C2)cc1	?	nt	-27.1%	-29.2	?	nt
CC(=O)Nc1ccc(Nc2nc(C)nc3c2oc2ccccc23)cc1	?	?	nt	21.1	nt	?
COc1cc2c(=O)n(CCc3ccccc3)c(=O)n(CC(=O)Nc3ccccc3)c2cc1OC	-6.4%[46.1 µM]	7.1%[46.1 µM]	-20.3%	?	-17.3%	nt
CCCNC(=O)c1ccc(C)c(NC(=O)C2=C(C)OCCS2)c1	10.3%[46.1 µM]	4.4%[46.1 µM]	-18.2%	-77.2*	-1.6%	-2.1%
Cc1cccc(NC(=S)N(C)Cc2cn(C)c3ccccc23)c1	?	-4.7%	-26.3%	-68.3*	-18.4%	-25.4%
Cc1cc(N2CCN(C(=O)c3ccco3)CC2)n2ncnc2n1	-3.8%	-5.8%	nt	11.3	nt	10.1%
Cc1cc(C)cc(OCC(=O)Nc2nc3c(s2)CC(C(C)(C)C)CC3)c1 (stereo not given)	?	-4.9%[46.1 µM]	3.9%	-3.4	-21.4%	nt
Cc1ccc(-c2nnc(Nc3ccc4c(c3)OCO4)c3ccccc23)cc1S(=O)(=O)NC(C)C	?	?	?	-92.3*	?	?
CC(=O)c1cccc(CN2CCC(C(=O)Nc3cccc(-c4ccn[nH]4)c3)CC2)c1	2.6%	?	-16.6%	?	-3.9%	6.31µM*
O=C1N=C(N2CCCCC2)S/C1=C\c1ccccc1F	-26.4%	?	-20.9%	14.3	-23.9%	-22.7%
CCOC(=O)C1(CCOc2ccccc2)CCN(Cc2ccc(C)s2)CC1	?	?	-7.1%	-82.0*	-7.3%	?
COc1ccc(NC(=O)CC2C(=O)N(c3ccc(OC)cc3)C(=O)N2CCc2cccs2)cc1 (stereo not given)	9.2µM*	-19.0%	-13.3%	-34.2	-1.0%	-7.0%
CN(C)S(=O)(=O)c1ccc(/C(O)=C2/C(=O)C(=O)N(Cc3cccnc3)C2c2ccco2)cc1 (stereo not given)	26.6%	15.2%	-10.6%	-67.4*	nt	5.0%
Cc1ccc(-c2nc3n(n2)C(c2ccccc2C)C=C(c2ccc(Cl)cc2)N3)cc1 (stereo not given)	?	?	-4.7%	-23.4	-20.4%	nt
CCOc1ccccc1CN(Cc1ccco1)S(=O)(=O)c1ccc(-n2cnnn2)c(OC)c1	?	?	?	-74.4*	?	?
O=C(NCCc1ccccc1)c1cc2ccccc2oc1=O	nt	nt	nt	-103.0*	nt	-0.1%
COc1cc2ccccc2cc1C(=O)OCC(=O)Nc1ccc(Br)cc1	nt	nt	-7.6%	nt	-12.5%	nt
CCOc1ccc(S(=O)(=O)c2c(C(=O)c3ccccc3)cnc3cc4c(cc23)OCCO4)cc1	-8.5%	?	-19.0%	-75.9*	?	2.3%
COc1ccc(NC(=O)c2ccco2)cc1NC(=O)COc1ccc(C)cc1C	-0.1%[46.1 µM]	-1.3%[46.1 µM]	?	-66.0*	-7.1%	nt
Cc1cc(C)n(-c2nc(Nc3ccccc3C(F)(F)F)nc(-n3nc(C)cc3C)n2)n1	?	10µM*	12.6µM*	-98.4*	nt	5.62µM*
CCOc1cc(NC(=S)Nc2ccccc2)c(OCC)cc1NC(=O)c1ccc(OC)cc1	?	?	nt	-66.5*	nt	?
